Reference: the supplement of paper PMC11732987, “Enantioselective OTUD7B fragment discovery through chemoproteomics screening and high-throughput optimisation” (Communications Chemistry, 2025)

Experiments:
Assay in all cases: log2 ratio of Biotin-Ahx-Ub-VS probe labelling (fragment/DMSO); higher = less target engagement (more negative = stronger competition), active = hit call of the paper (q ≤ 0.05, log2 ratio ≤ -1)
Conditions in all cases: compound concentration: 200 uM; treatment time: 3 h
[1] = target: T1, OTUD6B (UniProt Q8N6M0)
T1 sequence (whole entry): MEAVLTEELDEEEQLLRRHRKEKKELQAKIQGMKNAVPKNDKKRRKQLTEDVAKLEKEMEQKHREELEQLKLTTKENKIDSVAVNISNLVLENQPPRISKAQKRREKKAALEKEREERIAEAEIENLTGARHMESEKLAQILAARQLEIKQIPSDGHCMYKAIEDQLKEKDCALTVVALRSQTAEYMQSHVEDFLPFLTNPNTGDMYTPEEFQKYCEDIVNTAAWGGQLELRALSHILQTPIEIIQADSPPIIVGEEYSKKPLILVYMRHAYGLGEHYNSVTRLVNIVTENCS
Outline: (§1)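 Labelling with Biotin-Ahx-Ub-VS (0.5 µM final, 1 h) followed a 3 h triplicate treatment of HEK293T lysate (495 µg per sample, Tris/CHAPS/IGEPAL buffer with protease inhibitors) with fragment at 200 µM or vehicle. Labelled DUBs were NeutrAvidin-enriched, digested with LysC and trypsin, and run by diaPASEF LC-MS/MS. The values, average log2 fragment/vehicle ratios by unpaired t-test, come from global-median-normalised Spectronaut label-free quantities. Proteins with ≥2 unique peptides were used.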

[2] = target: T2, OTUD7B (UniProt Q6GQQ9)
T2 sequence (whole entry): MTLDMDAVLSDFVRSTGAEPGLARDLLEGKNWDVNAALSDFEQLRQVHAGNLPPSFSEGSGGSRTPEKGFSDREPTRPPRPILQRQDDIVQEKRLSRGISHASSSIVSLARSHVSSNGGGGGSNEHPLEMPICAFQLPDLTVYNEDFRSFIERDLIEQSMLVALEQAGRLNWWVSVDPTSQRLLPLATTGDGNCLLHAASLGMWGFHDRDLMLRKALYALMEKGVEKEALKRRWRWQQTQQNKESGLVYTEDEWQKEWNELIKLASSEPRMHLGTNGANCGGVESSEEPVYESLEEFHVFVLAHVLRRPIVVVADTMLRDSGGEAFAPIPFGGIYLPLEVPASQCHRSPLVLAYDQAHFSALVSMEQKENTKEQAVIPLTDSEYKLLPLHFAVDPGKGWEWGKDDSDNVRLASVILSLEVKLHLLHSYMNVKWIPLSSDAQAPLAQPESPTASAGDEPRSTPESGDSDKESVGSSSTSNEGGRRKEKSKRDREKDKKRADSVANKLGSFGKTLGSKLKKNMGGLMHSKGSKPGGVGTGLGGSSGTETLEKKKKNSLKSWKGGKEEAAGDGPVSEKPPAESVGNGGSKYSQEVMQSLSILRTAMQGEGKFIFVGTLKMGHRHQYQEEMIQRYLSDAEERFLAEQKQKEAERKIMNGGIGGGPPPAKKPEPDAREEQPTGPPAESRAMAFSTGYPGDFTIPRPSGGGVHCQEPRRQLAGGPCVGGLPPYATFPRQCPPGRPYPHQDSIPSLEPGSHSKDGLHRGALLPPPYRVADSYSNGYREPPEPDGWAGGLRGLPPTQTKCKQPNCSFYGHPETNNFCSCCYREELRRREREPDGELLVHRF
Outline: as §1

[3] = target: PRPF8 (UniProt Q6P2Q9)
Outline: as §1

[4] = target: T3, PSMD7 (UniProt P51665)
T3 sequence (whole entry): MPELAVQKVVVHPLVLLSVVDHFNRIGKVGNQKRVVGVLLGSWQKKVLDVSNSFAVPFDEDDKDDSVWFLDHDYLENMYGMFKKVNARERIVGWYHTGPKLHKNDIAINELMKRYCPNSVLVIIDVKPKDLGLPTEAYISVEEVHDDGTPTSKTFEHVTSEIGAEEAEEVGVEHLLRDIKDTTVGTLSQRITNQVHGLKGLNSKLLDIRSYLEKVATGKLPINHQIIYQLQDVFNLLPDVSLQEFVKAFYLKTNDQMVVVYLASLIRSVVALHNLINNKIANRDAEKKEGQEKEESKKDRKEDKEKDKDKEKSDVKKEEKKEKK
Outline: as §1

[5] = target: UCHL1 (UniProt P09936)
Sequence of UCHL1 (P09936 whole entry, looked up): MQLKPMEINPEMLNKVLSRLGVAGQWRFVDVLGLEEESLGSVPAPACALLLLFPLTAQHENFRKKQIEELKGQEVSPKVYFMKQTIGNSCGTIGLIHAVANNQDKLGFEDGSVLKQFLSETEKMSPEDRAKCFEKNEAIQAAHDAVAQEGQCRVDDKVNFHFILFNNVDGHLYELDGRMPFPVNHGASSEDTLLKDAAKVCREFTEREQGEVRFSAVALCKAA
Outline: as §1

[6] = target: T4, UCHL3 (UniProt P15374)
T4 sequence (whole entry): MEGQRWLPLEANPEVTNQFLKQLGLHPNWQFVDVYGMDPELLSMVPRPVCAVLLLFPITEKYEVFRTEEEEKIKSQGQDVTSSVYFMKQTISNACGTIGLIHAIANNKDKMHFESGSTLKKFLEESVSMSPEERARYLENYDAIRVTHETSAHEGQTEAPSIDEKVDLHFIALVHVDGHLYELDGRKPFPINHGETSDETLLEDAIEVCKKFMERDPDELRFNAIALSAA
Outline: as §1

[7] = target: T5, UCHL5 (UniProt Q9Y5K5)
T5 sequence (whole entry): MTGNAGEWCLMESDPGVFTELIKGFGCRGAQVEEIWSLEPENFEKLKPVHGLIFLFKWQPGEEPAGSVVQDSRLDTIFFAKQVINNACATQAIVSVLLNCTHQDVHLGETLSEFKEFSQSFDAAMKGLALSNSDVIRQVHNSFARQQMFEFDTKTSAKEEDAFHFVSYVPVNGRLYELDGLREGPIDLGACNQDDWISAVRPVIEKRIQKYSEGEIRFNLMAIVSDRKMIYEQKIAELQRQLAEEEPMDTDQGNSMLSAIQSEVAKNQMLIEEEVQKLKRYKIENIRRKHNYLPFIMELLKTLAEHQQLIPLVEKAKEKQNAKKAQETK
Outline: as §1

[8] = target: USP10 (UniProt Q14694)
Sequence of USP10 (Q14694 whole entry): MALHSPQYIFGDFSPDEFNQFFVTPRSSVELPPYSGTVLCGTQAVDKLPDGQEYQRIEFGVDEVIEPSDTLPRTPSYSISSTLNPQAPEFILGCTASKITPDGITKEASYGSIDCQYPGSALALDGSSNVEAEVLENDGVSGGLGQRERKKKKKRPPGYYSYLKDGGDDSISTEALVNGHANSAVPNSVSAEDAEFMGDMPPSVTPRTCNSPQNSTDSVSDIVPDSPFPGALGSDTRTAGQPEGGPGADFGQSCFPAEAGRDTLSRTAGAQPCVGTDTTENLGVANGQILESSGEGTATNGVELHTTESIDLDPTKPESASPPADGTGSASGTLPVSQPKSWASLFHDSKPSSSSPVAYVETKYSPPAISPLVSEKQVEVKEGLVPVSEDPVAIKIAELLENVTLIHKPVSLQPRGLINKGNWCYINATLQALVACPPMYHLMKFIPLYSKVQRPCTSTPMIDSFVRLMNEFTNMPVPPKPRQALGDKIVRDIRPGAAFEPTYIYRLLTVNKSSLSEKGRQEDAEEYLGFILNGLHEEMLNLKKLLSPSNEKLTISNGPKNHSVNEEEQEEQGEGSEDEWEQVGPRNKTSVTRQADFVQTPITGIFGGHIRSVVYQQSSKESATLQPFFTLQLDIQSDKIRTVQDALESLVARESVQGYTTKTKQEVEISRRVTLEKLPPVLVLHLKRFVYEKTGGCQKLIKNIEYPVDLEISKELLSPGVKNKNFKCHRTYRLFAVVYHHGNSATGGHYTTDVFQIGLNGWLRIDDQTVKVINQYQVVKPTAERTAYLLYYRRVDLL
Outline: as §1

[9] = target: T6, USP15 (UniProt Q9Y4E8)
T6 sequence (whole entry): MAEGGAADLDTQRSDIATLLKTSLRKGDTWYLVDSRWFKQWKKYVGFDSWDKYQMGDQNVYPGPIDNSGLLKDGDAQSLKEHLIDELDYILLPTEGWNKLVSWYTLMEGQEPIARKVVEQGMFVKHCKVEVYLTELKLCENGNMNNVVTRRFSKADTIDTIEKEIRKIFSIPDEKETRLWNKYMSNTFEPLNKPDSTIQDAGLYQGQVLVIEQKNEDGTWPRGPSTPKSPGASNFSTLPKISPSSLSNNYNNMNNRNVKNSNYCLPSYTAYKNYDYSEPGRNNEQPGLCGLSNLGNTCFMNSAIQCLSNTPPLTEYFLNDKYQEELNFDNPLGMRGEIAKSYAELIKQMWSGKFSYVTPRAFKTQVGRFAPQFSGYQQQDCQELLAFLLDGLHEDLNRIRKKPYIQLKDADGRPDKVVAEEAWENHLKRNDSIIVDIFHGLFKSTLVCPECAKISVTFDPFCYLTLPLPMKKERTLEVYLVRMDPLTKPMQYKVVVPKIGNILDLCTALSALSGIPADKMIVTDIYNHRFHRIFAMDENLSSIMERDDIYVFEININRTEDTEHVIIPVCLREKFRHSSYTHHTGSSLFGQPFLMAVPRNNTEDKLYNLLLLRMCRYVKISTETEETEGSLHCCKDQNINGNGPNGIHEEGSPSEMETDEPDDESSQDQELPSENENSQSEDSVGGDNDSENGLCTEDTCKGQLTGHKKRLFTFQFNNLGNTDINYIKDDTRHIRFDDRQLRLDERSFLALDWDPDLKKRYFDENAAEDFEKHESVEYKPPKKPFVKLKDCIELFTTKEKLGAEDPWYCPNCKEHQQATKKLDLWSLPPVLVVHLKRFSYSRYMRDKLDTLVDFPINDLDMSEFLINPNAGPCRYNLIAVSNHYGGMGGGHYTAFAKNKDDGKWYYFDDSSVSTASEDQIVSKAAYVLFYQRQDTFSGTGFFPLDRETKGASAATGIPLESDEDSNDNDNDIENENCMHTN
Outline: as §1

[10] = target: USP16 (UniProt Q9Y5T5)
Sequence of USP16 (Q9Y5T5 whole entry, looked up): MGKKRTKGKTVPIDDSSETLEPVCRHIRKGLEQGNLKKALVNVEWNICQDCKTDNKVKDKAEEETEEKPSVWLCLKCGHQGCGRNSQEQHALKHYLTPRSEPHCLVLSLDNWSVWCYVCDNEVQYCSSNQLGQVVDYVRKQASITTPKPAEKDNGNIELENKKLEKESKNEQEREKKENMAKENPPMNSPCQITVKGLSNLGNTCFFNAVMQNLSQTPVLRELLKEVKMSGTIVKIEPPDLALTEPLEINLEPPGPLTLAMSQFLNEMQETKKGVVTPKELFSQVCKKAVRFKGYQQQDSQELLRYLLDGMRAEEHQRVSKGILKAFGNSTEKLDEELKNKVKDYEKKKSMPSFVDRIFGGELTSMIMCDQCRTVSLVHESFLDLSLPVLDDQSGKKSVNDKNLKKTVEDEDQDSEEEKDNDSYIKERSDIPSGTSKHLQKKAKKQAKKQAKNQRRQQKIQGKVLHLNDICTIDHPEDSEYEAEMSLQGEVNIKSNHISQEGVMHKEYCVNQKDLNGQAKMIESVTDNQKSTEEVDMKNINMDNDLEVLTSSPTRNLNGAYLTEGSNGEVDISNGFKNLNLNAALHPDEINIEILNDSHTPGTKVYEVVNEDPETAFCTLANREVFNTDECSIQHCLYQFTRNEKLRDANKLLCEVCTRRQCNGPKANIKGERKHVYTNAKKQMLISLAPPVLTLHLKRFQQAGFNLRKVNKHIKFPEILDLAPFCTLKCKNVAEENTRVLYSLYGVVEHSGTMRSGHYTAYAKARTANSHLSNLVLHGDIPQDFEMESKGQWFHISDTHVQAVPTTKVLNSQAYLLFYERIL
Outline: as §1

Measured: log2 ratio of Biotin-Ahx-Ub-VS probe labelling

C/C(=C\CNC(=O)CCl)c1cnn(C)c1.Cl
inactive: [1] -0.0447 | [2] -0.863 | [3] 0.0944 | [4] 0.0605 | [6] 0.15 | [7] -0.0212 | [8] -0.19 | [9] -0.476 | [10] -0.58
active: [5] -1.27
